From PubChem BioAssay AID2284116 (EPA ToxCast)
Activity calls are given as the source filed them. The calls were made as follows: active = hit-call score of the fitted dose curve at least 0.9, where 1 is the maximum; inactive = score below 0.9.

Each compound was assayed against human Matrix Metallopeptidase 9 (MMP9), MMP9 (gene 4318) (UniProt P14780) (assay: ERF_FR_ENZ_hMMP9: Eurofins (ERF) Enzymatic LeadHunter Assay for human Matrix Metallopeptidase 9 (MMP9)).
Chain of human Matrix Metallopeptidase 9 (MMP9), MMP9 (gene 4318) (P14780 whole entry, looked up): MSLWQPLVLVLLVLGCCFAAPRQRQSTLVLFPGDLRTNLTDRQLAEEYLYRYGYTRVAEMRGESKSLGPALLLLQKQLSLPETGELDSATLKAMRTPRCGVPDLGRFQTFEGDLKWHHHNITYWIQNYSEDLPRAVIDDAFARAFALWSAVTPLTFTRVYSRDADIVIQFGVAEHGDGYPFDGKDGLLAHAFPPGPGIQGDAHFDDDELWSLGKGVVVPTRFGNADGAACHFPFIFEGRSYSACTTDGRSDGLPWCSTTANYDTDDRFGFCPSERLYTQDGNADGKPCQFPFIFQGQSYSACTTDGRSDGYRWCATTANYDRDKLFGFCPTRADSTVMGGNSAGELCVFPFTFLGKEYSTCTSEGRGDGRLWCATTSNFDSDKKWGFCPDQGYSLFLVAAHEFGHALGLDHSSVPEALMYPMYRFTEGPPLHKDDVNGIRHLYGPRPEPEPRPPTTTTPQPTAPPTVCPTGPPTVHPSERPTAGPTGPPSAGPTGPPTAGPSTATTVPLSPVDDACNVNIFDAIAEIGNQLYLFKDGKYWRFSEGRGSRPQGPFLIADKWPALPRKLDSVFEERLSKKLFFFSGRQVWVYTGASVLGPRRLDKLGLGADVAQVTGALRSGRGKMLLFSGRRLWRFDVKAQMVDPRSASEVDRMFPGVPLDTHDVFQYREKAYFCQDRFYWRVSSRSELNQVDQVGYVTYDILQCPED
Experimental: ERF_FR_ENZ_hMMP9 is a biochemical, single-readout assay that uses extracted gene-proteins in a cell-free assay. Measurements were taken 1.5 hour after chemical dosing in a 96-well plate. See MMP9 Human Matrix Metallopeptidase Enzymatic Assay, Cerep.ERF_FR_ENZ_hMMP9 is an assay component calculated from the ERF_FR_ENZ_hMMP9 assay. It is designed to measure enzyme activity using a type of enzyme reporter as detected by fluorescence intensity with fluorimetry technology.Data from the assay component ERF_FR_ENZ_hMMP9 was analyzed at the assay endpoint, ERF_FR_ENZ_hMMP9, in the positive analysis fitting direction relative to DMSO as the negative control and baseline of activity. Using a type of enzyme reporter, loss-of-signal activity can be used to understand changes in enzymatic activity as they relate to gene MMP9. To generalize the intended target to other relatable targets, this assay endpoint is annotated to the protease intended target family, where the subfamily is matrix metallopeptidase.
[…] are incubated for 60 minutes at room tempreature with Mca-PLGL-Dap(Dnp)-AR-NH2 (7.5 uM) as sunstrate and […] as control inhibitor. Test Sample Requirements: Minimum for 1) Screen: 60 ul of 10 mM stock -OR- 1 mg (pre-weighed) for 10 uM final testing. 2) Dose Response: 90 ul of 10 mM stock -OR- 1 mg (pre-weighed) for a top concentration at 10 uM.
In the case of `O=C(/C=C/c1ccc(O)cc1)CC(=O)/C=C/c1ccc(O)cc1`, the outcome is reported as “inactive”.
